The values that follow come from the supplement of paper PMC12340641.

Where a name gives a salt, the structure may show the parent alone.

Assay [1] deals with IKZF1 (dCK*-IKZF1 fusion in HEK293FT) (UniProt Q13422). Briefly: inhibition of IKZF1 HTRF signal (DMSO = 0%, pomalidomide 10 uM = 100%); higher = lower IKZF1 protein level. As to conditions: compound concentration: 5 uM, overnight (~20 h). An outline of the steps:
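After overnight treatment at 37 °C with 5 μM compound in single wells, HEK293FT cells (2000/well, 384-well) stably expressing an IKZF1 fusion were lysed for 30 min at room temperature. A commercial HTRF total-IKZF1 antibody kit was incubated with the lysate overnight, and the time-resolved FRET ratio at 665/620 nm was corrected for background. Data are given as percent inhibition of IKZF1 signal relative, on each plate, to vehicle and a reference degrader, set at 0% and 100% respectively.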

The next assay has as its system HEK293FT dCK*-only. Briefly: relative growth in counter assay (no AraC = 100%, AraC + DMSO = 0%); higher = more growth rescue independent of IKZF1. As to conditions: compound concentration: 5 uM; AraC concentration: 0.3 uM; overnight pretreatment + 4 days AraC. An outline of the steps:
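Counter assay in HEK293FT cells expressing dCK* alone (300/well, 384-well). Cells received 5 μM compound 2 h after seeding, then after overnight at 37 °C a nucleoside suicide substrate at 0.3 μM plus medium for 4 days. On day 5, Hoechst 33342-stained nuclei were counted by imaging. Relative growth was normalised per plate to wells without suicide substrate (100%) and substrate plus vehicle (0%).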

A further assay relates to HEK293FT dCK*-IKZF1. In words: relative growth recovery (pomalidomide 10 uM = 100%, DMSO = 0%); higher = more growth rescue (IKZF1 fusion degradation). As to conditions: compound concentration: 5 uM; AraC concentration: 0.3 uM; overnight pretreatment + 4 days AraC. The procedure, abridged:
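HEK293FT cells stably expressing a dCK*-IKZF1 fusion (300/well, 384-well) received 5 μM compound 2 h after seeding. After overnight at 37 °C they received a nucleoside suicide substrate at 0.3 μM plus medium for 4 days. On day 5, Hoechst 33342-stained nuclei were counted by whole-well imaging. Growth recovery was normalised per plate to a reference degrader (100%) and vehicle (0%); values are means of duplicates run on different days.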

Chain of IKZF1 (dCK*-IKZF1 fusion in HEK293FT) (Q13422 whole entry, looked up, the tested form may be a part): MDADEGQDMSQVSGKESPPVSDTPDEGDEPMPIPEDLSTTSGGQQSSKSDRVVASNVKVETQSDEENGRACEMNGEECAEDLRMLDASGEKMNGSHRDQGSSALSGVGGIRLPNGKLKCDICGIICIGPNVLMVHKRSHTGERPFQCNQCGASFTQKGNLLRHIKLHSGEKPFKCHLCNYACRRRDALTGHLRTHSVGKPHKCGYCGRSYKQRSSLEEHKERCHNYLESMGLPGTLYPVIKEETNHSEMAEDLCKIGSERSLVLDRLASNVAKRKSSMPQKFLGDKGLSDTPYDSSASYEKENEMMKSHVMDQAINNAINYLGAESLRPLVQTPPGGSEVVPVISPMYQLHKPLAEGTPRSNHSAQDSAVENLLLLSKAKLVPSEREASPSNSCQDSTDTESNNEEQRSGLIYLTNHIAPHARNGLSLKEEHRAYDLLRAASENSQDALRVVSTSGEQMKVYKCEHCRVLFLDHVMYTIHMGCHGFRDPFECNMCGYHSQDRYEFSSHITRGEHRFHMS

For `Oc1ccc(Cl)c2cccnc12`, in assay [1], the “inhibition of IKZF1 HTRF signal” value is -32.6%. In the assay on HEK293FT dCK*-only, the “relative growth in counter assay” value is -6.2%. Further, the relative growth recovery with HEK293FT dCK*-IKZF1 was -1.79%.

In the case of `CCN(CCCCCOCC(=O)N[C@H](C(=O)N1C[C@H](O)C[C@H]1C(=O)N[C@@H](C)c1ccc(-c2scnc2C)cc1)C(C)(C)C)CCOc1ccc(C(=O)c2c(-c3ccc(O)cc3)sc3cc(O)ccc23)cc1`, the “inhibition of IKZF1 HTRF signal” value in assay [1] amounted to 3.72%. Also, the “relative growth in counter assay” value in the assay on HEK293FT dCK*-only worked out at 13.8%. Besides, the relative growth recovery in the assay with HEK293FT dCK*-IKZF1 came to 11%.

On to `Oc1cc2c(cc1O)[C@@H]1c3ccc(O)c(O)c3OC[C@]1(O)C2` [Hematoxylin (Hydroxybrazilin)], for which, in assay [1], the “inhibition of IKZF1 HTRF signal” value is -6.3%. In addition, the “relative growth in counter assay” value with HEK293FT dCK*-only is -6.89%. Also, in the assay on HEK293FT dCK*-IKZF1, the relative growth recovery was -1.47%.

In the case of `CCCSc1ccc2[nH]c(NC(=O)OC)nc2c1`, the “inhibition of IKZF1 HTRF signal” value in assay [1] was -15.2%. Besides, the “relative growth in counter assay” value in the assay on HEK293FT dCK*-only was -32.2%. Further, in the assay on HEK293FT dCK*-IKZF1, the relative growth recovery is -11.2%.

Regarding `CCC(=O)N1CCN(c2ccc(-n3c(=O)ccc4cnc5ccc(-c6cnc7ccccc7c6)cc5c43)cc2C(F)(F)F)CC1` [Torin 1], the “inhibition of IKZF1 HTRF signal” value in assay [1] was 35.7%. Also, in the assay with HEK293FT dCK*-only, the “relative growth in counter assay” value was -27.5%. Besides, the relative growth recovery in the assay with HEK293FT dCK*-IKZF1 is -10.5%.

As to `O=C2[C@]([C@]3=CC(Cl)=CC=C3OC)(F)C1=CC=C(C(F)(F)F)C=C1N2` [flindokalner], the “inhibition of IKZF1 HTRF signal” value in assay [1] is -26.1%. Also, the “relative growth in counter assay” value in the assay on HEK293FT dCK*-only was -5.3%. For the same compound, the relative growth recovery in the assay with HEK293FT dCK*-IKZF1 was -1.65%.

In the case of `NC(=O)N/N=C/c1ccc(Oc2ccc(F)cc2)cc1`, the “inhibition of IKZF1 HTRF signal” value in assay [1] is -35%. In addition, the “relative growth in counter assay” value in the assay on HEK293FT dCK*-only is 2.45%. For the same compound, the relative growth recovery with HEK293FT dCK*-IKZF1 is -1.07%.

With `O=C(Nc1ccc(Cl)nc1)c1ccc(Cl)cc1`, the “inhibition of IKZF1 HTRF signal” value in assay [1] is -32.9%. Also, the “relative growth in counter assay” value in the assay on HEK293FT dCK*-only came to 4.25%. The relative growth recovery in the assay with HEK293FT dCK*-IKZF1 was 3.85%.

As to `C[C@@H]1CC(=O)c2c(ccc3c2C(=O)c2cccc(O)c2C3=O)C1` [ochromycinone], in assay [1], the “inhibition of IKZF1 HTRF signal” value turned out to be 14.5%. The “relative growth in counter assay” value in the assay on HEK293FT dCK*-only was found to be 6.7%. Besides, the relative growth recovery in the assay with HEK293FT dCK*-IKZF1 was -2.08%.

As to `NC(=O)N/N=C/c1ccc([N+](=O)[O-])o1`, the “inhibition of IKZF1 HTRF signal” value in assay [1] was -34.9%. In addition, the “relative growth in counter assay” value in the assay with HEK293FT dCK*-only was -3.72%. Besides, in the assay on HEK293FT dCK*-IKZF1, the relative growth recovery was -4.82%.

In the case of `CCCCC(CC)COc1ccc(-c2nc(-c3ccc(OC)cc3)nc(-c3ccc(OCC(CC)CCCC)cc3O)n2)c(O)c1` (configuration not stated), the “inhibition of IKZF1 HTRF signal” value in assay [1] was -35.1%. Also, the “relative growth in counter assay” value with HEK293FT dCK*-only is 12.9%. Also, in the assay with HEK293FT dCK*-IKZF1, the relative growth recovery is 1.75%.

For `CC(=O)N(OCc1ccccc1)[C@@H]1c2cc(C#N)ccc2OC(C)(C)[C@H]1O`, the “inhibition of IKZF1 HTRF signal” value in assay [1] was -1.85%. In addition, the “relative growth in counter assay” value in the assay with HEK293FT dCK*-only amounted to 4.48%. Further, in the assay on HEK293FT dCK*-IKZF1, the relative growth recovery was -0.925%.

As for `O=C1NC(=O)/C(=C/c2ccc(-c3ccc(F)cc3O)o2)S1`, in assay [1], the “inhibition of IKZF1 HTRF signal” value was -15.8%. In addition, the “relative growth in counter assay” value in the assay on HEK293FT dCK*-only was -7.95%. Besides, the relative growth recovery with HEK293FT dCK*-IKZF1 was -0.795%.

Consider `Cc1c(S(=O)(=O)O)oc2c1C(=O)C(=O)c1c-2ccc2c1CCCC2(C)C` [sodium-tanshinone-ii-a-sulfonate], for which the “inhibition of IKZF1 HTRF signal” value in assay [1] came to 20.9%. Moreover, in the assay with HEK293FT dCK*-only, the “relative growth in counter assay” value stood at 4.38%. Moreover, the relative growth recovery in the assay with HEK293FT dCK*-IKZF1 was -1.25%.

As for `CC(C)(C)C1=CC=C(CN(C)[C@H](C(N[C@H]([C@](NC(C)(C)C)=O)CC2=CC=C(OCC3=CC=CC=C3)C=C2)=O)CC(C)C)C=C1`, in assay [1], the “inhibition of IKZF1 HTRF signal” value was -24.5%. Moreover, the “relative growth in counter assay” value with HEK293FT dCK*-only turned out to be 1.14%. Further, in the assay on HEK293FT dCK*-IKZF1, the relative growth recovery was -2.38%.

As for `COC(=O)C1=C(C)NC(C)=C(C(=O)OC(C)(C)CN(C)CCC(c2ccccc2)c2ccccc2)C1c1cccc([N+](=O)[O-])c1` (configuration not stated) [lercanidipine], in assay [1], the “inhibition of IKZF1 HTRF signal” value was -5.35%. Further, the “relative growth in counter assay” value with HEK293FT dCK*-only was -6.01%. Further, the relative growth recovery with HEK293FT dCK*-IKZF1 worked out at 1.64%.

For the compound `CC(=NNc1nnc2c(n1)[nH]c1c(C)cccc12)c1ccccn1`, the “inhibition of IKZF1 HTRF signal” value in assay [1] amounted to 40.7%. Also, the “relative growth in counter assay” value with HEK293FT dCK*-only was -31.6%. For the same compound, the relative growth recovery in the assay with HEK293FT dCK*-IKZF1 is -12.7%.

Turning to `CC1(C)CCC2=C(O1)c1ccccc1C(=O)C2=O`, in assay [1], the “inhibition of IKZF1 HTRF signal” value is -30%. In addition, the “relative growth in counter assay” value with HEK293FT dCK*-only was -24.5%. For the same compound, the relative growth recovery in the assay on HEK293FT dCK*-IKZF1 was -10.9%.

For the compound `CN1CCCCC1CCN1c2ccccc2Sc2ccc(S(C)=O)cc21` (configuration not stated) [mesoridazine besylate], the “inhibition of IKZF1 HTRF signal” value in assay [1] is -49.8%. The “relative growth in counter assay” value in the assay with HEK293FT dCK*-only amounted to 10.8%. Further, the relative growth recovery in the assay on HEK293FT dCK*-IKZF1 was -0.555%.

In the case of `CN1CCN(C2=Nc3ccccc3Sc3ccc(Cl)cc32)CC1` [Clothiapine], the “inhibition of IKZF1 HTRF signal” value in assay [1] amounted to 23.7%. Besides, the “relative growth in counter assay” value in the assay on HEK293FT dCK*-only is 0.53%. Further, the relative growth recovery in the assay with HEK293FT dCK*-IKZF1 came out at 0.605%.

`CC[C@]1(O)C[C@H]2CN(CCc3c([nH]c4ccccc34)[C@@](C(=O)OC)(c3cc4c(cc3OC)N(C=O)[C@H]3[C@@](O)(C(=O)OC)[C@H](OC(C)=O)[C@]5(CC)C=CCN6CC[C@]43[C@@H]65)C2)C1` [Vincristine Sulfate]: in assay [1], the “inhibition of IKZF1 HTRF signal” value was 33.3%. In addition, the “relative growth in counter assay” value in the assay with HEK293FT dCK*-only is -33.5%. For the same compound, the relative growth recovery with HEK293FT dCK*-IKZF1 was -12.2%.

In the case of `Cc1cc(C)nc(NS(=O)(=O)c2ccc(N)cc2)n1`, the “inhibition of IKZF1 HTRF signal” value in assay [1] was -24.1%. The “relative growth in counter assay” value in the assay on HEK293FT dCK*-only worked out at 2.2%. For the same compound, in the assay on HEK293FT dCK*-IKZF1, the relative growth recovery was -1.69%.

On to `COc1cc(C(=O)NS(=O)(=O)c2ccccc2C)ccc1Cc1cn(C)c2ccc(NC(=O)OC3CCCC3)cc12` [Zafirlukast], for which, in assay [1], the “inhibition of IKZF1 HTRF signal” value is -43.3%. The “relative growth in counter assay” value with HEK293FT dCK*-only was -15.2%. In addition, the relative growth recovery with HEK293FT dCK*-IKZF1 is -5.17%.

In the case of `O=C1OCCN1/N=C/c1ccc([N+](=O)[O-])o1`, in assay [1], the “inhibition of IKZF1 HTRF signal” value was -32.5%. Besides, the “relative growth in counter assay” value with HEK293FT dCK*-only was -3.23%. Moreover, the relative growth recovery with HEK293FT dCK*-IKZF1 is -3.37%.

Regarding `CC(C)(C)CC(C)(C)c1ccc(OCCOCC[N+](C)(C)Cc2ccccc2)cc1`, the “inhibition of IKZF1 HTRF signal” value in assay [1] amounted to 16%. In the assay on HEK293FT dCK*-only, the “relative growth in counter assay” value is -7.09%. In the assay with HEK293FT dCK*-IKZF1, the relative growth recovery is -0.695%.

As for `COc1cc([C@@H]2c3cc4c(cc3C(O[C@@H]3O[C@@H]5CO[C@@H](c6cccs6)OC5[C@H](O)[C@H]3O)C3COC(=O)[C@@H]32)OCO4)cc(OC)c1O` (some centres not stated), the “inhibition of IKZF1 HTRF signal” value in assay [1] amounted to 16.8%. For the same compound, the “relative growth in counter assay” value in the assay with HEK293FT dCK*-only was -34.5%. The relative growth recovery in the assay on HEK293FT dCK*-IKZF1 was -13.1%.

As for `CCc1ccc(OCc2ccccc2C(=O)Nc2ccc3nc(C)cc(N)c3c2)cc1`, the “inhibition of IKZF1 HTRF signal” value in assay [1] worked out at 41.1%. Further, in the assay on HEK293FT dCK*-only, the “relative growth in counter assay” value was -34.6%. In the assay with HEK293FT dCK*-IKZF1, the relative growth recovery was -14.6%.

Take `Cc1cc(N2CCCCC2)nc2ccccc12`: the “inhibition of IKZF1 HTRF signal” value in assay [1] was -32%. In the assay on HEK293FT dCK*-only, the “relative growth in counter assay” value was -2.77%. Besides, in the assay with HEK293FT dCK*-IKZF1, the relative growth recovery was -1.01%.

Take `O=C(O)c1ccc(S(=O)(=O)N(Cc2ccc(OC(F)(F)F)cc2)c2ncc(C(F)(F)F)cc2Cl)cc1`: the “inhibition of IKZF1 HTRF signal” value in assay [1] is -23.7%. Moreover, in the assay with HEK293FT dCK*-only, the “relative growth in counter assay” value was 5.77%. The relative growth recovery in the assay with HEK293FT dCK*-IKZF1 was 2.16%.
